Experimental data taken from PubChem BioAssay (Tox21).
Results filed as inconclusive are left out. Active and inactive are the calls of the source. Unless noted, the call rests on the fitted dose curve.

Experiments:
[1] = qHTS assay to identify small molecule agonists of the estrogen receptor beta (ER-beta) signaling pathway - cell viability counter screen (AID 1259380; active means well fitted curve in the direction sought with a large enough effect in the repeat runs; an effect the other way counts as inactive or inconclusive; further: nearly all actives have a fitted effect of over 30% in size; further: potency means the concentration at half of the fitted maximal effect)
Summary of the method: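 Luminescence read-out (CellTiter-Glo, 30 min, room temp) taken in the same wells as the beta-lactamase reporter assay; ER-beta-UAS-bla HEK293T cells exposed to DMSO-dissolved compounds for 16 hr at 37C in 2% charcoal-stripped FBS medium.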

[2] = target: Androgen receptor (Homo sapiens) (UniProt P10275); test: qHTS assay to identify small molecule agonists of the androgen receptor (AR) signaling pathway in the presence of an antagonist (AID 1259381); further: nearly all actives have a fitted effect of over 15% in size
Summary of the method: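 Luciferase read-out (ONE-Glo, 30min room temperature) in MDA-kb2 MMTV-reporter cells; agonist mode run in presence of AR antagonist nilutamide, 3.0uM final. Compounds tested as 15-point series, 16hr exposure at 37C, 0% CO2.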

[3] = qHTS assay to identify small molecule antagonists of the estrogen receptor beta (ER-beta) signaling pathway - cell viability counter screen (AID 1259382; active means well fitted curve in the direction sought with a large enough effect in the repeat runs; an effect the other way counts as inactive or inconclusive; further: nearly all actives have a fitted effect of over 55% in size; further: potency means the concentration at half of the fitted maximal effect;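 on activity change, negative = cytotoxicity: HEK293T cells carrying ER-beta-UAS-bla reporter stimulated with estradiol; series mostly up to about 92 µM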)
Summary of the method: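 Luminescent ATP read-out (CellTiter-Glo, 30 min, RT) taken in the same wells as the bla reporter assay. HEK293T ER-beta-UAS-bla cells in 2% charcoal-stripped FBS were exposed to compounds with 1nM E2 for 16 hr at 37C.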

[4] = target: Thyrotropin receptor (Homo sapiens) (UniProt P16473); test: qHTS assay to identify small molecule antagonists of the thyroid stimulating hormone receptor (TSHR) signaling pathway (AID 1259385); further: nearly all actives have a fitted effect of over 20% in size
Summary of the method: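 TSHR-HEK293 cells were plated and held 18 h at 37C/5% CO2, then given compound plus Ro20-1724 and stimulated with TSH at 1.5 ng/mL final. After 30 min at room temperature, cAMP was detected with cAMP-d2/anti-cAMP-cryptate (1 h) by fluorescence.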

[5] = qHTS assay to identify small molecule agonists of the estrogen receptor alpha (ER-alpha) signaling pathway in the presence of an antagonist - cell viability counter screen (AID 1259386; active means well fitted curve in the direction sought with a large enough effect in the repeat runs; an effect the other way counts as inactive or inconclusive;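 further: series mostly up to about 92 µM; cells exposed to compounds for 22 h at 37 °C before the viability read; nearly all actives have a fitted effect of over 30% in size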)
Summary of the method: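 Read-out: CellTiter-Fluor fluorescence after 1hr reagent incubation, measured in the same wells as the luciferase readout. VM7Luc4E2 cells were exposed to 15 compound concentrations with 10.0nM ICI-182,780 for 22hr at 37C.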

[6] = target: Progesterone receptor (Homo sapiens) (UniProt P06401); test: qHTS assay to identify small molecule agonists of the progesterone receptor (PR) signaling pathway (AID 1346784); further: nearly all actives have a fitted effect of over 30% in size
Summary of the method: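 Beta-lactamase reporter read-out: after 16 hr compound treatment at 37C and a further 2 hr at room temperature with LiveBLAzer B/G FRET substrate, fluorescence was measured in PR-UAS-bla HEK 293T cells grown in 2% charcoal-stripped serum.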

[7] = target: Progesterone receptor (Homo sapiens) (UniProt P06401); test: qHTS assay to identify small molecule antagonists of the progesterone receptor (PR) signaling pathway (AID 1346795; active means well fitted inhibition curve with a large enough effect in the signal ratio in the repeat runs, not every such curve was filed as active; the % refers to the signal ratio; further: potency means the concentration at half of the fitted maximal effect)
Summary of the method: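 Read-out is fluorescence from the LiveBLAzer B/G FRET substrate, cleaved by a UAS-controlled beta-lactamase in PR-UAS-bla HEK293T cells after 16 hr exposure to compound plus 1 nM promegestone (final), followed by 2 hr at room temperature.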

[8] = target: Estrogen receptor (Homo sapiens) (UniProt P03372); test: qHTS assay to identify small molecule agonists of the estrogen receptor alpha (ER-alpha) signaling pathway in the presence of an antagonist (AID 1259383); further: top concentration of the series differs between compounds; nearly all actives have a fitted effect of over 15% in size
Summary of the method: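 Luciferase luminescence (ONE-Glo, 30min at room temperature) measured in VM7Luc4E2 cells after 22hr compound exposure at 15 concentrations, with 10.0nM ICI-182,780 final present; cells express endogenous ER-alpha and carry four EREs upstream of luciferase.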

[9] = qHTS assay to identify small molecule agonists or antagonists of the thyroid stimulating hormone receptor (TSHR) signaling pathway - wild type cell line counter screen (AID 1259384)
Summary of the method: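 Wild-type HEK293 cells were plated 18 h at 37 C/5% CO2, pin-dosed with compound plus Ro20-1724 medium, held 30 min at room temperature, then given cAMP-d2 and anti-cAMP-cryptate; fluorescence was read after 1 h. Fifteen concentrations, triplicate.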

[10] = qHTS assay to identify small molecule agonists of the androgen receptor (AR) signaling pathway in the presence of an antagonist - cell viability counter screen (AID 1259379; active means well fitted curve in the direction sought with a large enough effect in the repeat runs; an effect the other way counts as inactive or inconclusive;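 further: MDA-kb2 human breast cancer cells carrying an MMTV luciferase reporter; series mostly up to about 92 µM; nearly all actives have a fitted effect of over 25% in size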)
Summary of the method: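 Viability counter screen: CellTiter-Fluor fluorescence, measured in the same wells as the luciferase read-out. MDA-kb2 cells, 3,000/well, with nilutamide at 3.0uM final and compounds at 15 concentrations, 16 hr at 37C, 0% CO2.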
On the % scale 0 is the no-effect control and ±100 the full control effect.

Chain of Thyrotropin receptor (Homo sapiens) (P16473 whole entry, looked up): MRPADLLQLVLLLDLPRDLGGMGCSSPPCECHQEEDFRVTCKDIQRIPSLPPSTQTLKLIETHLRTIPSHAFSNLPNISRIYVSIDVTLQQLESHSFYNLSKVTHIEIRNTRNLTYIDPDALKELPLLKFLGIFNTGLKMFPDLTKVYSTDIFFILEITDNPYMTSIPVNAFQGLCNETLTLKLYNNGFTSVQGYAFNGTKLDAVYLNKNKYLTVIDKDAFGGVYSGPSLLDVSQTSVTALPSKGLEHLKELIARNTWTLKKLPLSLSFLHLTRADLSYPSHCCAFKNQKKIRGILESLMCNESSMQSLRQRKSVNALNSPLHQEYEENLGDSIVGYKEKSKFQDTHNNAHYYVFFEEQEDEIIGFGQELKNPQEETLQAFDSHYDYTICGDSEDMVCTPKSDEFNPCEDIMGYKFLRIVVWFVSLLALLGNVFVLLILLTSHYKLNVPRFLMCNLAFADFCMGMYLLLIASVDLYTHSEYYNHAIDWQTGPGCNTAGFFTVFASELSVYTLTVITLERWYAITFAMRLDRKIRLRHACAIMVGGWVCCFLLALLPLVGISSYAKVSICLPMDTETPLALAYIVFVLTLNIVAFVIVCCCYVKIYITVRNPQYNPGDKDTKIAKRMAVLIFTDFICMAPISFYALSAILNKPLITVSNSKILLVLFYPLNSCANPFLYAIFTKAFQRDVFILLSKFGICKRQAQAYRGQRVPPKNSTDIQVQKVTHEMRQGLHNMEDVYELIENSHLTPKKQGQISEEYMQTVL
Chain of Progesterone receptor (Homo sapiens) (P06401 whole entry, looked up): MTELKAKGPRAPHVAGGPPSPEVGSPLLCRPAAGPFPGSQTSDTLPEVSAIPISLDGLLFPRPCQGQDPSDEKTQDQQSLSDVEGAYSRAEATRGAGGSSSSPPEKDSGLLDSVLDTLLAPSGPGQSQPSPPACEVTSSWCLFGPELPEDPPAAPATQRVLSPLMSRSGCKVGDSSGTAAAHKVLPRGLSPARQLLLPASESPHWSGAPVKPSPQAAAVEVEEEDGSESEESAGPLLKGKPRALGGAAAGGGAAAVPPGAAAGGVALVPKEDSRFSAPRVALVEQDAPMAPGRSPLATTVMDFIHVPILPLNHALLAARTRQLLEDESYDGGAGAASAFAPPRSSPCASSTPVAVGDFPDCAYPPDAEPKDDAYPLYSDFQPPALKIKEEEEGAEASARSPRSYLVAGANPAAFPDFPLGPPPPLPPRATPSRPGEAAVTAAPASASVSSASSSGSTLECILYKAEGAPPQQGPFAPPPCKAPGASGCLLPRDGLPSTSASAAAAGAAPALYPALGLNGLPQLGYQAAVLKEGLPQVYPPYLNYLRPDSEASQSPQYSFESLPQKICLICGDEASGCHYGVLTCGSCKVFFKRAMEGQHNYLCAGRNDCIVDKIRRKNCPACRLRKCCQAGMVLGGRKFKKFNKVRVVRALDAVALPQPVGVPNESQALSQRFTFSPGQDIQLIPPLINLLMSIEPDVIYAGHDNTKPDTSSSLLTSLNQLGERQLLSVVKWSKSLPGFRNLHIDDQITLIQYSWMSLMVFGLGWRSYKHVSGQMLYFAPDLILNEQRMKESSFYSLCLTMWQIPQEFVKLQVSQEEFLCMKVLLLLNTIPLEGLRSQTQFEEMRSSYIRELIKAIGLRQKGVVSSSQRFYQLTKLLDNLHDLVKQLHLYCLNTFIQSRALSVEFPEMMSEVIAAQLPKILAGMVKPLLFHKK
Chain of Estrogen receptor (Homo sapiens) (P03372 whole entry, looked up): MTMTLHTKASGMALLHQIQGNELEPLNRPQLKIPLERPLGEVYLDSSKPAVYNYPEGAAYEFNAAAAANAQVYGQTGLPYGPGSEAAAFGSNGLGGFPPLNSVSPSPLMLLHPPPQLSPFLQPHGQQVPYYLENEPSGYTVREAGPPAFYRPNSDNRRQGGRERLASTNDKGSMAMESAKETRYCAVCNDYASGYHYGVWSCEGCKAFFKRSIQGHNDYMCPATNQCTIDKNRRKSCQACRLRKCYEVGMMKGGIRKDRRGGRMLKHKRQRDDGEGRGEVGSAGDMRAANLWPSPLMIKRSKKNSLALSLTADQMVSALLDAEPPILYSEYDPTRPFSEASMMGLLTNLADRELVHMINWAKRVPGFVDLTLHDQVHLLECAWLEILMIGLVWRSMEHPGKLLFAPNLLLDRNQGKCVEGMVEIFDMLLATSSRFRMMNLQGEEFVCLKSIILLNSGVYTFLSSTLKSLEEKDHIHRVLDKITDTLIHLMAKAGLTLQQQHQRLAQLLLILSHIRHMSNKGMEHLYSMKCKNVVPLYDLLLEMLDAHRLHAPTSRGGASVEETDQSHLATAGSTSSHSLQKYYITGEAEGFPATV
Chain of Androgen receptor (Homo sapiens) (P10275 whole entry, looked up): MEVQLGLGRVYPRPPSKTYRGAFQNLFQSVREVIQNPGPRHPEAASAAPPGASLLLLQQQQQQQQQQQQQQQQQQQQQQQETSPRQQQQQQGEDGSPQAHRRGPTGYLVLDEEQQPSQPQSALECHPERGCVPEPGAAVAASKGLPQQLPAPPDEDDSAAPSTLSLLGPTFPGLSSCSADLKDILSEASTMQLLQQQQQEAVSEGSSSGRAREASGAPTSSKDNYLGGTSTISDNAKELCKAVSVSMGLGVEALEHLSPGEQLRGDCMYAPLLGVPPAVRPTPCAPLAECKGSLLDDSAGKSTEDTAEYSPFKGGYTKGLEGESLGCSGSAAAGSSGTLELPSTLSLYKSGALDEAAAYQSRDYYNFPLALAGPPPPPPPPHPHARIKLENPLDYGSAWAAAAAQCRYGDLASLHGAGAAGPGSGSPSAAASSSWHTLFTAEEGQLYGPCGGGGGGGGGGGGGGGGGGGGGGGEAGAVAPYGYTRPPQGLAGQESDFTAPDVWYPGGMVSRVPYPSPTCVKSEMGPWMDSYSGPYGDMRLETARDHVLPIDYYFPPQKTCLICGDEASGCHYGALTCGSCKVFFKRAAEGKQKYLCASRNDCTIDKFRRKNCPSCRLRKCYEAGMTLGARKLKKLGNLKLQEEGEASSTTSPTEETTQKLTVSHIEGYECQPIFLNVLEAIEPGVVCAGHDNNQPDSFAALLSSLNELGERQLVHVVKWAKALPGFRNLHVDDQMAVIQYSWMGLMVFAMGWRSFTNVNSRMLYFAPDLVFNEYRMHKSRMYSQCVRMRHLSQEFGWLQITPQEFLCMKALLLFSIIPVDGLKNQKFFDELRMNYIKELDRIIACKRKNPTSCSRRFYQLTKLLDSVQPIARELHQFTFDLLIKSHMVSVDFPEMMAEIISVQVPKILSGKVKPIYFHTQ

Nc1ccc2c(S(=O)(=O)O)cccc2c1S(=O)(=O)O
inactive: Potency [1] | Potency [2] | Potency [3] | Potency [4] | Potency [5] | outcome [6] | Potency [7]

CCCCCCCCCCCCN1CCCC1=O
active: Potency [1] 48.6 µM | Potency [3] 54.5 µM | Potency [7] 48.6 µM
inactive: Potency [8] | Potency [9] | Potency [5] | outcome [6]

Nc1cc([N+](=O)[O-])cc(Cl)c1O
inactive: Potency [1] | Potency [3] | Potency [8] | outcome [6] | Potency [7]

c1ccc2occc2c1
inactive: Potency [10] | Potency [8] | Potency [5] | outcome [6]

C=CC(=O)OCCOC1C2CCC1C1CC=CC12 (stereo unspecified)
inactive: activity change, negative = cytotoxicity [1] -0.168% [at 19 µM] | activation [2] 0.68% [at 19 µM] | activity change, negative = cytotoxicity [3] 2.85% [at 19 µM] | activation [8] 0.428% [at 19 µM] | cAMP activity change [9] -2.01% [at 18.9 µM, active compounds read high] | activity change, negative = inhibition [4] 6.1% [at 19 µM] | activity change, negative = cytotoxicity [5] 0.411% [at 19 µM]

Cc1c(Cl)c(=O)oc2cc(O)ccc12
inactive: Potency [1] | Potency [3] | Potency [9]

Cc1cccc(C)c1C
inactive: Potency [1] | Potency [3] | Potency [9] | Potency [4] | Potency [5] | outcome [6] | Potency [7]

Nc1cccnc1N
inactive: Potency [1] | Potency [3] | Potency [8] | Potency [9] | outcome [6] | Potency [7]
